Values joined by “and” are separate entries in the source; they are usually repeats but may differ in a detail not shown here. Equal values may be shown once. Out of some 150,000 compounds screened, about 6,500 (4.3%) were called active. Another 12% or so got no clear call; they are omitted. The sample as a whole holds a higher share of actives than the screen did. Some structures have more than one record in an assay (separate samples or runs), and their calls can disagree. Unmarked numbers belong to inactive results. Calls come from the whole dose curve; as a rule, active = well fitted inhibition curve with a large enough effect (not every such curve was filed as active); inconclusive = small, poorly fitted or top-dose-only effect, or another doubt; inactive = no such curve, though single readings can be large or run the other way.
Biological target: 15-hydroxyprostaglandin dehydrogenase [NAD(+)] (Homo sapiens) (UniProt P15428)
Test: qHTS Assay for Inhibitors of HPGD (15-Hydroxyprostaglandin Dehydrogenase)
Settings: purified HPGD, NADH fluorescence kinetic, PGE2 substrate; activity change, negative = inhibition: stronger effect = lower value
How it was run: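 20 nM HPGD preincubated 15 min at room temperature with compound in 50 mM Tris-HCl pH 8, 0.01% Tween 20. Started with 1 mM NAD+ and 30 uM prostaglandin E2; NADH fluorescence (360/450 nm) read 5 times over 30-s intervals, last minus first.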
% is set by controls: 0 for no effect and ±100 for the full control effect; potency is the fitted concentration of half-maximal effect.

Sequence of 15-hydroxyprostaglandin dehydrogenase [NAD(+)] (Homo sapiens) (P15428 whole entry, looked up): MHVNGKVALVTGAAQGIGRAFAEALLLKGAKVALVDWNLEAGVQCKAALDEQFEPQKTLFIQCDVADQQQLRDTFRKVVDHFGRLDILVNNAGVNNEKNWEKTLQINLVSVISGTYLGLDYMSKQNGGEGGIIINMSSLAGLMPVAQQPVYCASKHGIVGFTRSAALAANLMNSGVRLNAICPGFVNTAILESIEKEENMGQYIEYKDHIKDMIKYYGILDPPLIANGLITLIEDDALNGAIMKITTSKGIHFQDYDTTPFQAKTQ

| SMILES | activity change, negative = inhibition | Potency |
| --- | --- | --- |
| Nc1ccc(Nc2ccccc2)cc1 | -5.62% |  |
| C=C(C)C(=O)c1ccc(F)cc1 | -9.12% |  |
| CCn1c(COc2ccc(OC)cc2)nnc1SCC(=O)Nc1cc(OC)ccc1OC | 1.56% |  |
| O=C(Nc1ccccc1)c1ccc2c(c1)OCO2 | -29.6% |  |
| Cc1ccc(C(=O)NC(=S)NCCN2CCOCC2)cc1 | -5.64% |  |
| CC(=O)NC1=NN(C(C)=O)C(C)(CCS(=O)(=O)c2ccc(Cl)c(Cl)c2)S1 (stereo not drawn) | -9.18% |  |
| Cc1ccc(NC(=S)NCc2ccccc2Cl)c(C)c1 | -27.2% |  |
| Cc1ccc(OCC(=O)OC(C)CN(C)Cc2ccccc2)cc1 (stereo not drawn) | -13.4% |  |
| COc1ccccc1N1CCN(C(=O)c2ccc(S(=O)(=O)N3CCCCC3)cc2)CC1 | -4.4% |  |
| Cc1c(C(=O)NCc2ccccc2)cnn1-c1ccccc1 |  | 17.8 µM (active) |
| Cc1ccc2c(c1)C1CN(C)CCC1N2C(=O)c1ccccc1NS(=O)(=O)c1ccc(F)cc1C (stereo not drawn) | -6.43% |  |
| O=C(NCc1ccco1)c1ccc(CS(=O)(=O)Cc2ccc(F)cc2)o1 | 2.28% |  |
| COC(=O)/C(=C1\Oc2ccc(C(C)(C)C)cc2S1)C(F)(F)F | -12.2% |  |
| O=C(CSCc1c(F)cccc1Cl)NCC1CCCO1 (stereo not drawn) |  | 14.1 µM (active) |
| COc1cccc(NC(=S)NCCCN2CCOCC2)c1 | -6.46% |  |
| CC(Sc1cccc[n+]1[O-])C(=O)Nc1cccc(S(=O)(=O)N2CCOCC2)c1 (stereo not drawn) | -20.6% |  |
| Cn1cc(CCC(=O)NCc2ccc3c(c2)OCO3)c2ccccc21 | -17.1% |  |
| CC1CCCN(CCOCCOc2ccccc2-c2ccccc2)C1 (stereo not drawn) | -3.59% |  |
| CCCc1noc2c1/C(=N\O)CCC2 | -17.1% |  |
| O=C(CSC1CC(=O)N(CCc2ccccc2)C1=O)Nc1ccc(Cl)cc1 (stereo not drawn) | -11.7% |  |
| Cc1c(NC(=O)c2cccnc2)c(=O)n(-c2ccccc2)n1C | 4.69% and -0.99% |  |
| O=C(NC1CCCC1)C(NS(=O)(=O)c1ccc(Br)s1)c1ccccc1 (stereo not drawn) | -1.61% |  |
| COc1ccccc1OCCC(=O)OCC(=O)NCc1ccccc1 | -9.44% |  |

| SMILES | activity change, negative = inhibition | Potency |
| --- | --- | --- |
| Nc1nc(SCC(=O)NNc2c(Cl)cc(Cl)cc2Cl)n[nH]1 |  | 35.5 µM (active) |
| Cc1c(NC(=S)Nc2ccccc2)c(=O)n(-c2ccccc2)n1C | -3.36% |  |
| Cc1nc2ccccc2c(=O)n1CCCn1ccnc1 | -6.43% |  |
| CCn1c(SCC(=O)c2ccc3ccccc3c2)nnc1-c1cccs1 | -18.4% |  |
| COc1cccc(CC(=O)N2CCc3nc(COc4ccccc4)c4c(c3C2)CO[C@@H](C)C4)c1 | -2.54% |  |
| COCCn1c(=O)[nH]c(=O)c2cc(C(=O)c3cc(OC)ccc3O)cnc21 |  | 25.1 µM (active) |
| NC(=O)Nc1ccccc1C(=O)NCCc1ccccc1 | -3.92% |  |
| COc1ccc(O)c(C(=O)c2cnc3onc(C(C)C)c3c2)c1 | -14.6% |  |
| O=C(O)c1c(Br)c(Br)c(Br)c(Br)c1C1c2ccc(O)cc2Oc2cc(O)ccc21 |  | 2.51 µM (active) |
| CCOc1ccc(NC(=O)CCC(=O)n2nc(C)cc2C)cc1 | -8.1% |  |
| CCCc1cc(-c2n[nH]c(=S)n2CC)c2ccccc2n1 | -28.5% |  |
| CC(Cc1ccccc1)C(=O)N(C)Cc1ccccc1 (stereo not drawn) | -12.5% | 5.01 µM (active) |
| COC(=O)c1onc(-c2c(OC)cc(OC)cc2OC)c1C(=O)OC | -3.93% |  |
| O=C1c2ccccc2C(O)N1Cc1ccccc1 (stereo not drawn) | -28.7% |  |
| O=C(Nc1ccccc1)Nc1ccccc1C(=O)NCc1ccco1 | -6.05% |  |
| CCOc1ccccc1C(=O)NCc1ccco1 |  | 22.4 µM (active) |
| Cc1nn(Cc2ccccc2)c(C)c1C(=O)NCCN1C(=O)S/C(=C\c2ccc(F)cc2)C1=O | -19.6% |  |
| CCc1ccc(C2C(C#N)=C(N)N(N(C)C)C3=C2C(=O)CCC3)s1 (stereo not drawn) | -10.8% |  |
| CC(C)(C)C(=O)NC(NC(=S)Nc1ccc(S(N)(=O)=O)cc1)C(Cl)(Cl)Cl (stereo not drawn) | -0.407% |  |
| CC(=O)CC(c1ccccc1)C1C(=O)Oc2ccccc2C1=O (stereo not drawn) | -12.2% |  |
| COc1ccc(N2CCN(Cc3cc(=O)oc4ccc5ccccc5c34)CC2)cc1 | -9.86% |  |
| CSCCC(NC(=O)COc1ccccc1)C(=O)Nc1ccc(C)cc1 (stereo not drawn) | -0.719% |  |
| O=C(COC(=O)CCC(=O)c1cccs1)NCc1ccco1 | -9.26% |  |

| SMILES | activity change, negative = inhibition | Potency |
| --- | --- | --- |
| COc1ccc(-c2nn(-c3ccccc3)cc2/C=N/Nc2ccccn2)cc1OC | -26.3% |  |
| CSc1ccccc1NC(=O)Cc1ccc(Br)cc1 | -10.6% |  |
| COc1ccc(-n2c(C)csc2=S)cc1 | -9.23% |  |
| c1ccc2[nH]c(-c3nc4ccccc4[nH]3)nc2c1 | -25.9% |  |
| CCc1cccc(CC)c1NC(=S)NCc1ccc2[nH]c(C)cc2c1 | -1.27% |  |
| O=C(Nc1ccccc1Cc1ccccc1)c1ccc2c(c1)SC1=NS(=O)(=O)CCN12 | -2.73% |  |
| CCCCC(O)(CCCC)C(=O)NN(C(=O)CCl)c1ccccc1 | -6.18% |  |
| Cc1cc(=O)[nH]c(SCc2cc(Cl)ccc2OC(F)F)n1 |  | 14.1 µM (active) |
| CCCCNC(=O)CSc1nnc(-c2ccco2)n1C | -11.5% |  |
| CC(C)OC(=O)c1sc2nc3c(cc2c1N)C(=O)CCC3 |  | 28.2 µM (active) |
| Cc1ccc(S(=O)(=O)N(NC2=NS(=O)(=O)c3ccccc32)C(=O)c2ccccc2)cc1 | -7.36% |  |
| CCOCC(=O)Nc1cc(OC)c(Cl)cc1OC | -3.42% |  |
| O=C(CSc1ncnc2scc(-c3ccccc3)c12)NCc1ccc2c(c1)OCO2 | -13.5% |  |
| Cc1ccc(C(=O)CNc2ccc(F)cc2)cc1 | -25.3% |  |
| S=c1[nH]nc(-c2ccco2)n1/N=C/c1ccc(Br)s1 |  | 2.82 µM (active) |
| C=CCn1c(CC(=O)Nc2cccc(OC)c2)nnc1SCC(=O)NC1CCCCC1 | -4.23% |  |
| CCCc1cc(=O)[nH]c(SCc2ccc(C#N)cc2)n1 |  | 15.8 µM (active) |
| NS(=O)(=O)c1ccc(CNC(=O)c2ccc(Cl)cc2[N+](=O)[O-])cc1 | -16.4% |  |
| COc1cc(NC(=S)NNC(=O)CC(C)C)c(OC)cc1Cl |  | 31.6 µM (active) |
| Cc1nc2ccccc2n1CC(=O)N/N=C/c1cccs1 | -4.95% |  |
| Cc1ccc(NN=Nc2nc3c([nH]2)c(=O)n(C)c(=O)n3C)cc1 |  | 22.4 µM (active) |
| CC1CCCCC1NC(=O)CSc1nnc(N)s1 (stereo not drawn) |  | 17.8 µM (active) |
| COCCCNC(=S)NC(=O)c1ccc([N+](=O)[O-])cc1 | -5.32% |  |

| SMILES | activity change, negative = inhibition | Potency |
| --- | --- | --- |
| O=c1ccn(Cc2ccccc2Cl)cc1 | 0.459% |  |
| CCCN(CC1COc2ccccc2O1)C(=S)Nc1ccc(C)cc1 (stereo not drawn) | -7.28% |  |
| S=c1[nH]nc(-c2ccccc2)n1/N=C/c1c[nH]c2ccccc12 |  | 2 µM (active) |
| Cc1ccc(S(=O)(=O)N(C)CC(=O)N2CCc3ccccc32)cc1 | -3.12% |  |
| COc1ccc(Cl)cc1NC(=O)Cn1nc(-c2ccc(C)cc2)n(C)c1=S | -0.416% |  |
| O=[N+]([O-])c1cc(C(F)(F)F)ccc1NN=C1CCCC1 | -7.57% |  |
| Cc1cnc(NC(=O)CSc2nnc(-c3ccc(Cl)cc3Cl)n2N)s1 |  | 25.1 µM (active) |
| CCCCCCCC1=Cc2ccc(F)cc2C(C(C(=O)OC)C(=O)OC)N1C(=O)OC (stereo not drawn) | -2.63% and -13.1% |  |
| CCCCC1N2CC3([N+](=O)[O-])CN1CC([N+](=O)[O-])(C2)C3(C)C (stereo not drawn) | -8.6% |  |
| CC(=O)NS(=O)(=O)c1ccc(NC(=O)C2C3C=CC(C3)C2C(=O)O)cc1 (stereo not drawn) | -3.59% |  |
| Cn1c(=O)c(Sc2ccc(Cl)cc2)c(O)c2ccccc21 | -12.7% |  |
| CCOC(=O)c1ccc2c(c1)nc(SCC(=O)NC(C)C)n2CC |  | 31.6 µM (active) |
| Cc1ccc(C(=O)N2CCN(C(=O)N3CCOCC3)CC2)cc1 | 3.86% |  |
| CCOC(=O)N1CCN(C(=O)CSc2ccc(Cl)cc2)CC1 | -15.4% |  |
| CN(C)c1ccc(-n2cccc2/C=N/n2cnnc2)cc1 | -4.13% |  |
| CCCN(CCC)C(=S)Nc1cc(C(=O)OC)ccc1C(=O)OC | -9.23% |  |
| CC(C)=C1SC(N2CCN(c3cccc(C)c3)CC2)=NC1=O | -16.6% |  |
| COc1cc(/C=N/n2c(C)n[nH]c2=S)ccc1OCc1ccccc1 |  | 5.62 µM (active) |
| CC1CN(S(=O)(=O)c2ccc(C(=O)NN3CCN(C)CC3)cc2)CC(C)O1 (stereo not drawn) | -9.75% |  |
| C=C(C)c1cccc(C(C)(C)NC(=O)NC2CCCC2)c1 | -3.62% |  |
| Cc1nn(CC(=O)Nc2nc3ccccc3s2)c(C)c1[N+](=O)[O-] | -4.84% |  |
| Cc1cc(Cl)ccc1NC(=S)N1CCC(C(N)=O)(N2CCCCC2)CC1 | -9.28% |  |
| CC(C)C(=O)Nc1ccc(C(=O)NNC(=O)c2cccs2)cc1 | -13.5% |  |
